Source: PubChem BioAssay
Vif inh: HIV Vif inhibition | 340,000 compounds, 0.35% hits | inhibition, % at 7.49 µM | HEK293T cells, Vif self-association by quenched fluorescence, imaging, 24 h; in the data active means inhibition above about 50%, passing the limit was not always enough
esBAF inh: blocks esBAF chromatin remodeling in mouse ES cells | AID 602393 | Bmi1-luciferase knock-in reporter, 24 h; 100% = twice the neutral-well signal | 350,000 compounds, 2% hits | reporter increase, % at 12.5 µM; in the data active means activation above about 40%;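 further: 0% = median of the plate's neutral control wells and 100% = double that signal; a rise in the Bmi1 reporter signal indicates esBAF inhibition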
NadD inh: inhibitors of Staphylococcus aureus NadD; inhibition, % at 20 µM; 360,000 compounds, 0.78% hits; purified NadD enzyme, colorimetric absorbance read-out; in the data active means inhibition above about 26%
SKN-1 inh: C. elegans SKN-1 inhibition; C. elegans VP596 Pgst-4::GFP/RFP ratio, acrylamide-induced, 24 h; inhibition, % at 21.8 µM; 360,000 compounds, 0.49% hits;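 active means interference check ratio from 0.5 to 1.5 plus GFP to RFP signal ratio inhibition reaching or exceeding a fixed threshold, cut at about 30% in these data, passing the limit was not always enough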
SMARCA2 activ: activators of SMARCA2 function. 370,000 compounds, 1% hits. MG213 cells, MMTV-luciferase reporter, dexamethasone, overnight. activation, % at 9.1 µM; in the data active means activation above about 7.8%;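 further: 0% = vehicle wells and 100% = reference activator wells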
GRIN3A LBD mod: modulators (binders) of human NR3A ligand-binding domain. NR3A LBD differential scanning fluorimetry, Tm shift; 0% = protein alone, 100% = glycine-bound protein. Tm shift relative to glycine control, % at 25 µM. 340,000 compounds, 2.5% hits. AID 1259313;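 active means melting temperature shift of at least 10% of the positive control shift, at one fixed dose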
NadD conf: NadD (S. aureus) inhibition, single concentration confirmation; shares compounds with NadD inh; purified S. aureus NadD, colorimetric enzyme assay; inhibition, % at 20 µM; 2,000 compounds, 13% hits; AID 624309; in the data active means inhibition mostly above about 42%, no sharp cut-off; inactive means mostly below about 42%
Active calls of the source: *; ? = inconclusive; · = no result shown. Sampled rows, rich in hits. Any-hit rate of the full collection: about 5.2%.

SMILES | Vif inh | esBAF inh | NadD inh | SKN-1 inh | SMARCA2 activ | GRIN3A LBD mod | NadD conf
Cc1cc2oc(C(=O)Nc3ccc(S(=O)(=O)Nc4nccs4)cc3)cc(=O)c2cc1Cl | 4 | · | 64* | 2 | -6 | 17* | 23
CO[C@H]1CN(C)C(=O)c2ccc(NC(=O)C3CCC3)cc2OC[C@@H](C)N(C(=O)CN(C)C)C[C@@H]1C | · | 1 | · | · | · | · | ·
CCCC#Cc1ccc2c(c1)O[C@@H](CN(C)C(=O)c1ccccn1)[C@@H](C)CN([C@H](C)CO)S2(=O)=O | · | -5 | · | · | · | · | ·
COc1ccc(OC)c(C2=C[N+](=O)C(C)(C)C(C)(C)N2[O-])c1 | 8 | -3 | -2 | 5 | 1 | -2 | ·
CCOc1ccc(N=c2scc(-c3ccc(OC)cc3)n2CCO)cc1 | -14 | 14 | -3 | -8 | -5 | 6 | ·
Cc1cccc2cc(CN(Cc3nnnn3C3CCCC3)C3CCCCC3)c(=O)[nH]c12 | -4 | -4 | 4 | -6 | -1 | -7 | ·
CC1Cc2ccccc2N1Cc1cc(=O)n2ccsc2n1 (centres undefined) | 5 | 9 | 28* | 8 | -2 | -1 | 11
Cc1ccc(C2(SCC(N)C(=O)O)c3ccccc3-c3ccccc32)cc1 (centres undefined) | -7 | · | 39* | 1 | 0 | -10 | 54*
C[C@H](CO)N1C[C@H](C)[C@H](CN(C)S(=O)(=O)c2cn(C)cn2)OCCCC[C@H](C)Oc2ccc(NS(=O)(=O)c3ccc(F)cc3)cc2C1=O | · | 2 | · | · | · | · | ·
COc1ccc2nc(-n3c(O)c(C4=c5ccccc5=NC4=O)[nH]c3=S)sc2c1 | 0 | · | 52* | -3 | -1 | 17* | 11
CCc1nc2c(OCc3ccc(C(F)(F)F)cc3)cccn2c1N(C)C(C)=O | -5 | 6 | 0 | 4 | -1 | · | ·
C[C@@H]1CN([C@H](C)CO)C(=O)Cc2cc(NS(C)(=O)=O)ccc2O[C@H]1CN(C)C(=O)Nc1ccc(C(F)(F)F)cc1 | · | -4 | · | · | · | · | ·
C[C@H](CO)N1C[C@H](C)[C@@H](CN(C)C(=O)Nc2cccc3ccccc23)Oc2ccc(NC(=O)CCC(F)(F)F)cc2CC1=O | · | 7 | · | · | · | · | ·
O=C(O)C(Oc1ccc2c(c1)oc(=O)c1ccccc12)c1ccccc1 (centres undefined) | 7 | 3 | -3 | -5 | -3 | -1 | ·
O=C(Nc1c(C(=O)c2ccccc2)oc2ccccc12)c1cc(-c2ccccc2O)n[nH]1 | 2 | · | 34* | 3 | -4 | 28* | 32
NC(=O)CSc1ncc(-c2ccc([N+](=O)[O-])cc2)[nH]1 | -14 | · | 6 | 12 | 0 | 0 | ·
CCOC(=O)c1cnn(-c2cc(Oc3ccccc3)ncn2)c1N | 0 | 16 | -6 | -9 | -1 | 0 | ·
O=[N+]([O-])c1ccc(Nc2nc(N/N=C\c3ccc4c(c3)OCO4)nc(N3CCCCC3)n2)cc1 | -2 | 19 | 45* | 9 | 1 | 13* | 20
Cc1cc(NS(=O)(=O)c2ccc(NC(=O)c3cc4c(=O)n5ccccc5nc4s3)cc2)nc(C)n1 | -2 | · | 31* | 6 | 0 | 4 | 46
c1ccc(N2CCN(c3ncnc4c3oc3ccccc34)CC2)cc1 | 0 | -2 | -9 | 4 | 4 | -1 | ·
C[C@@H]1CN([C@H](C)CO)C(=O)Cc2cc(NS(=O)(=O)c3cccs3)ccc2O[C@@H]1CN(C)C(=O)NC1CCCCC1 | · | 4 | · | · | · | · | ·
C=CCn1c(SCC(=O)Nc2ccccc2C)nnc1-c1ccncc1 | 17 | -6 | 49* | 2 | 0 | 0 | 6
O=C(COc1cccc(Cl)c1)Nc1nc(-c2ccc(S(=O)(=O)N3CCOCC3)cc2)cs1 | -19 | 2 | 32* | 7 | -2 | -6 | 7
CCOc1ccccc1Nc1nc(-c2sc(NC(=O)c3ccco3)nc2C)cs1 | -11 | 3 | 31* | 6 | 0 | 2 | 24
COC(=O)[C@H](CC(C)C)N1Cc2cc(OC)cc(OC)c2-c2ccccc2S1(=O)=O | -4 | -1 | 37* | -3 | -2 | 5 | 48*
SMILES | Vif inh | esBAF inh | NadD inh | SKN-1 inh | SMARCA2 activ | GRIN3A LBD mod | NadD conf
C[C@@H]1CCCCO[C@H](CN(C)C(=O)C2CCCCC2)[C@@H](C)CN([C@H](C)CO)C(=O)c2cc(NS(=O)(=O)c3ccc(F)cc3)ccc2O1 | · | 2 | · | · | · | · | ·
O=C(Cc1ccccc1)Nc1cccc(NC(=O)c2cccs2)c1 | -10 | 4 | 1 | 7 | -2 | -4 | ·
CCOC(=O)CN1C(=O)C(CC)Oc2ccccc21 (centres undefined) | 3 | -3 | -4 | -9 | -3 | 0 | ·
COc1ccc(CNC(=O)C[C@H]2CC[C@H]3[C@@H](COc4ccc(NC(=O)C5CC5)cc4C(=O)N3C)O2)cc1 | · | 0 | · | · | · | · | ·
C=C(C)C1CC=C(C)/C(=N\NC(=O)CNc2cccc3ccccc23)C1 (centres undefined) | · | · | 37* | 5 | 2 | -3 | 1
CCOC(=O)c1c(NC(=O)CSc2nc3cc(Cl)ccc3c(=O)n2Cc2ccco2)sc(C(=O)N(C)C)c1C | -9 | -3 | 39* | 1 | 0 | 1 | 8
COc1ccc(/C=C/C(=O)c2nc3ccccc3n2CC(=O)c2ccc(OC)cc2)cc1 | -1 | 17 | 30* | 44* | -3 | -3 | 25
C/C(=N\NC(=S)Nc1ccc(C)cc1)c1cccc(N)c1 | -4 | · | 27* | -5 | 0 | 0 | 17
CC(C)C(=O)Nc1ccc(NC(=O)c2cc3ccccc3o2)cc1 | -10 | 22 | -3 | 9 | 2 | 3 | ·
NC(=O)[C@@H]1CC2(CC(c3cccc(NC(=O)CC(c4ccccc4)c4ccccc4)c3)=NO2)CN1C(=O)COc1ccc(Cl)cc1 (some centres undefined) | · | -1 | 39* | 9 | 0 | 9 | 27
CN(C)S(=O)(=O)c1ccc(C(=O)Nc2cc(S(=O)(=O)Nc3ccccc3Cl)ccc2N2CCCCC2)cc1 | -5 | · | 29* | 10 | -2 | 0 | 32
CC1CCc2nc(NC(=O)c3ccc(N4C(=O)CCC4=O)cc3)sc2C1 (centres undefined) | -7 | 16 | 2 | 0 | -2 | 0 | ·
Oc1ccc(Br)cc1-c1ccn[nH]1 | -5 | · | -4 | -4 | 0 | -7 | ·
FC(F)(F)c1cc(-c2ccco2)nc(NCc2ccco2)n1 | ? | -8 | 34* | -5 | 0 | 0 | 40
CCC(C)N1CC(O)=C(c2nc3ccccc3[nH]2)C1=N (centres undefined) | -6 | ? | 3 | 7 | 0 | 7 | ·
